Our source for the Potency, outcome and max response values is PubChem BioAssay (NCATS).

In assay [1] the target is Arylsulfatase A (Homo sapiens) (UniProt P15289). Briefly: qHTS screen for enhancers of Arylsulfatase A (ASA1): LOPAC Validation Assay (AID 720538). Further: potency means the concentration at half of the fitted maximal effect. The gist of the method: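 MLD patient fibroblasts (SV40, ASA-I179S), 1536-well; adhere 6 hrs; cpd 48h, 37 degree C, 5% CO2; pNCS 0.5mM final in lysis buffer, 14h RT; stop 1N NaOH final; fluor. Ex525/Em598.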
Arylsulfatase A (Homo sapiens), sequence (P15289 whole entry, looked up): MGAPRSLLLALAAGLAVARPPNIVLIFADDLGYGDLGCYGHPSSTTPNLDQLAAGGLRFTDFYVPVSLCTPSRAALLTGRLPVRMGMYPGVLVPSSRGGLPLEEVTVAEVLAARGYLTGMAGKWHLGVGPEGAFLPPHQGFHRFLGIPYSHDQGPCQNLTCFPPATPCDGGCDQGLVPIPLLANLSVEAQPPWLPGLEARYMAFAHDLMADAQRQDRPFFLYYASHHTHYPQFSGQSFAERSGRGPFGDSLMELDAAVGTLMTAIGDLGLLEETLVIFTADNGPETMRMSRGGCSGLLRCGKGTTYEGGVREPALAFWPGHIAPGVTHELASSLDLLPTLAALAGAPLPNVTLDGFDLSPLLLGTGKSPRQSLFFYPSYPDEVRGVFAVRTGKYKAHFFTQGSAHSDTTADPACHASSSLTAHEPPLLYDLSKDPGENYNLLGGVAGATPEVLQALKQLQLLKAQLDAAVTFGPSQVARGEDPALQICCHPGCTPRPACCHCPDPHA
On the technique in general: Quantitative high-throughput screening tests each substance at several concentrations.

A short description of assay [2]: qHTS for compounds that reverse cellular toxicity of Amyloid beta (A-beta) peptide in yeast: LOPAC Validation Assay (AID 720559).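 Further: plate controls were DMSO for no effect and equimolar ferric chloride plus clioquinol rescue for full effect.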 The procedure, abridged: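 Medium dispensed, compounds pinned, A-beta yeast suspension added; plates held at 30 C for 48 hr; absorbance measured at 600 nm to gauge growth; values scaled between DMSO and FeCl3/clioquinol (equimolar) controls.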

Assay [3] is described as follows: qHTS for Activators of Parkin Expression: LOPAC Validation Assay (NLuc Reporter) (AID 720572; further: potency means the concentration at half of the fitted maximal effect). The gist of the method: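 Cells harboring the Parkin-promoter coincidence reporter were treated for 24 h at seven concentrations. NLuc output was measured sequentially after the FLuc channel and scaled between DMSO and positive control values.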
A short description of assay [4]: qHTS for Activators of Parkin Expression: LOPAC Validation Assay (FLuc Reporter) (AID 720573). The procedure, abridged: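 Cells seeded, 24 h; compounds pinned, 7-pt dose response; 24 h at 37 C/5% CO2; volume reduced; FLuc reagent 10 min RT; luminescence read. Normalization: DMSO = 0, positive control = 100%.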
Assay [5] has as its target T1, Hexokinase-4 (Homo sapiens) + Glucokinase regulatory protein (Homo sapiens) (UniProt P35557+Q14397). As to the kind of experiment: qHTS assay for inhibitors of recombinant human GCK-GKRP interaction: Diaphorase-coupled assay (AID 743205). The procedure, abridged:
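25 mM Hepes pH 7.6, 5 mM glucose, 0.4 mM ATP, 4 U/ml G6PDH; 10 nM each GST-GCK/FLAG-GKRP. Kinetic fluorescence read, 1/min × 30 min. Normalized: DMSO ± enzyme = max/min.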

For assay [6], the target named is T1, Hexokinase-4 (Homo sapiens) + Glucokinase regulatory protein (Homo sapiens). As to the kind of experiment: qHTS assay for inhibitors of recombinant human GCK-GKRP interaction: ADP-Glo assay (AID 743206).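 Further: plate controls were DMSO plus enzyme for no effect and no enzyme for full effect.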 The gist of the method:
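Pin-transferred compounds meet a 15 nM GST-GCK/15 nM FLAG-GKRP/2 uM S6P mix (dispense concentrations). ATP is then added to 0.4 mM final with 5 mM glucose, and the reaction runs 60 min at room temperature. ADP is quantified luminescently.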

For assay [7] the target is unchanged. Briefly: qHTS assay for inhibitors of recombinant human GCK-GKRP interaction: HTRF assay (AID 743207).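 Further: 0% = DMSO with GCK present and -100% = DMSO wells lacking GCK.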 The procedure, abridged: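 5 nM GST-GCK + 5 nM FLAG-GKRP + 2 uM S6P, pH 7.1 buffer (25 mM Hepes, 2 mM MgCl2, 25 mM KCl, 1 mM DTT, Tween/BSA); pin-transferred cpd; anti-FLAG XL665/anti-GST K; 60 min RT; HTRF.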
For assay [8], the target named is Nuclear receptor ROR-gamma (Homo sapiens) (UniProt P51449). Briefly: qHTS assay for small molecule antagonists of the retinoid-related orphan receptor gamma (ROR-gamma) signaling pathway (AID 651802).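 Further: CHO cells with doxycycline-induced ROR-gamma expression; luciferase reporter luminescence driven by ROR response element; series mostly up to about 92 µM; on the % scale 0 is the no-effect control and ±100 the full control effect; nearly all actives have a fitted effect of over 60% in size.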 The gist of the method: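 Luciferase read-out: ONE-Glo luminescence after 30 min at room temperature, following 16hr doxycycline induction at 37C, 5% CO2 of CHO cells with TET-inducible ROR and RORE-LUC reporter; decreased luminescence = reduced reporter activity.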
Nuclear receptor ROR-gamma (Homo sapiens), sequence (P51449 whole entry, looked up): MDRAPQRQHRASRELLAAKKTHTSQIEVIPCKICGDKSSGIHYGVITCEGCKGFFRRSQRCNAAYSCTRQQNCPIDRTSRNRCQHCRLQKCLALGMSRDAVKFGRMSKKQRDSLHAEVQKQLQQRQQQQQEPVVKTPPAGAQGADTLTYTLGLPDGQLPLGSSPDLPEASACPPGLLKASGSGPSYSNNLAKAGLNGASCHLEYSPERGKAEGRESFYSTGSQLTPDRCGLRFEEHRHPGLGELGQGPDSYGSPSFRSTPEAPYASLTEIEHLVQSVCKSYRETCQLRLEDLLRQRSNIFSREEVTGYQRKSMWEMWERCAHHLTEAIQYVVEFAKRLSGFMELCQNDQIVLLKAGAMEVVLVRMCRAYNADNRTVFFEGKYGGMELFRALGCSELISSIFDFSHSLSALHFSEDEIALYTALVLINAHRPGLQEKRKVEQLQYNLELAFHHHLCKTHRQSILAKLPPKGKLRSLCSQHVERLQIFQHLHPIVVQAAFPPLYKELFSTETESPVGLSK

Assay [9] can be described thus: qHTS assay for small molecule agonists of the antioxidant response element (ARE) signaling pathway measured by Nrf2-dependant transcriptional activity (AID 720636; active means well fitted curve in the direction sought with a large enough effect in the repeat runs; an effect the other way counts as inactive or inconclusive; further: % of control where 0% means no effect). The procedure, abridged:
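ARE-luc HepG2 cells carrying an Nrf2-responsive luciferase reporter, in medium with 1% dialyzed FBS, exposed to compound for 16 hr at 37 C, 5% CO2. Luminescence read 30 min after ONE-Glo addition.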

Assay [10] in a line: qHTS assay for small molecule antagonists of the retinoid-related orphan receptor gamma (ROR-gamma) signaling pathway - cell viability counter screen (AID 720652; active means well fitted curve in the direction sought with a large enough effect in the repeat runs; an effect the other way counts as inactive or inconclusive;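 further: CHO reporter cells with doxycycline-induced ROR-gamma expression; series mostly up to about 92 µM; compound exposure lasted 16 hr before ATP read; on the % scale 0 is the no-effect control and ±100 the full control effect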). The gist of the method:
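CHO RORE-LUC/TET-ROR line, 1,000 cells/well, 37 C 5% CO2 5 hr; cpd or DMSO + doxycycline induction, 16 hr. CellTiter-Glo, 30 min RT, luminescence = ATP content.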

Assay [11] can be described thus: qHTS assay for small molecule agonists of the antioxidant response element (ARE) signaling pathway measured by Nrf2-dependant transcriptional activity - cell viability counter screen (AID 720653; active means well fitted curve in the direction sought with a large enough effect in the repeat runs; an effect the other way counts as inactive or inconclusive; further: on the % scale 0 is the no-effect control and ±100 the full control effect). Particulars: ARE-bla HepG2 viability, CellTiter-Glo ATP luminescence, 16 h; hits give low values. The gist of the method: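 ARE-bla HepG2 cells (2,000/well) rested 5 hrs at 37C/5% CO2, then exposed to compounds in DMSO for 16 hrs. Viability was read in the same wells as intracellular ATP by luminescence, 30 min at room temperature after reagent addition.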

Assay [12] in a line: qHTS Assay for Identifying Gametocytocidal Compounds (AID 743244).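 Further: on the % scale 0 is the no-effect control and ±100 the full control effect; actives lower the fluorescent signal which means gametocytes are killed.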 The conditions noted are these: P. falciparum 3D7 stage III-V gametocytes, alamarBlue, 72 h; max response: hits give low values. The procedure, abridged:
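Using 20,000 stage III–V 3D7 gametocytes per well, compounds were incubated 72 h under 37 °C/5% CO2. Viability was then assessed by 24 h alamarBlue reduction, measured fluorometrically at 525/598 nm.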

Assay [13] is described as follows: qHTS assay for cell viability of HEK293 cells (AID 743288). Further: on the % scale 0 is the no-effect control and ±100 the full control effect; nearly all actives have a fitted effect of over 50% in size. Particulars: ATP luminescence (CellTiter-Glo), 18 h; max response: hits give low values. The procedure, abridged:
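Viable-cell counts were inferred from luciferase-based ATP content in HEK293 cells seeded at 2,000/well, pre-incubated ≥5 h, then dosed with DMSO-solubilised compounds for 18 h at 37 C.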

A short description of assay [14]: qHTS assay for cell viability of the p53RE-bla HCT-116 cell line (AID 743292). Further: on the % scale 0 is the no-effect control and ±100 the full control effect; nearly all actives have a fitted effect of over 55% in size. The gist of the method:
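CellSensor p53RE-bla HCT-116 cells (4,000/well) pre-incubated 5 h at 37 C, then exposed to compounds in DMSO for 16 h at 37 C. Viability read as ATP content by CellTiter-Glo luminescence after 30 min at room temperature.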

A number with no mark means an inactive call. Inconclusive results are not listed. Activity calls are given as the source filed them. Unless noted, the call rests on the fitted dose curve; in most records, active means well fitted curve in the direction sought with a large enough effect; inconclusive means small, poorly fitted or top-dose-only effect, or another doubt; inactive means no such curve, though single readings can be large; an effect the other way counts as inactive or inconclusive.

T1 sequence (P35557 whole entry, looked up): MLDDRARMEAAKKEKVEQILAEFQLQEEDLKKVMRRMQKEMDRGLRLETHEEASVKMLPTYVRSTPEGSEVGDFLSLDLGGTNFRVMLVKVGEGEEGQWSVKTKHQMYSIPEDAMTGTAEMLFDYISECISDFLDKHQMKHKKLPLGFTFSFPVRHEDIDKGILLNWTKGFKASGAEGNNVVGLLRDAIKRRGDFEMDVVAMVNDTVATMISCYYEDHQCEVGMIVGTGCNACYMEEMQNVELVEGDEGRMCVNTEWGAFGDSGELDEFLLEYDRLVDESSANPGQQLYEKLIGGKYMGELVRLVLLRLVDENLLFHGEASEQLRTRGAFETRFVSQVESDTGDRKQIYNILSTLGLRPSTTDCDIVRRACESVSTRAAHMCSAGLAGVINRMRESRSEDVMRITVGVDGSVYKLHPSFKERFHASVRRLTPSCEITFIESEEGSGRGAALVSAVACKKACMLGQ
T1 sequence (Q14397 whole entry, looked up): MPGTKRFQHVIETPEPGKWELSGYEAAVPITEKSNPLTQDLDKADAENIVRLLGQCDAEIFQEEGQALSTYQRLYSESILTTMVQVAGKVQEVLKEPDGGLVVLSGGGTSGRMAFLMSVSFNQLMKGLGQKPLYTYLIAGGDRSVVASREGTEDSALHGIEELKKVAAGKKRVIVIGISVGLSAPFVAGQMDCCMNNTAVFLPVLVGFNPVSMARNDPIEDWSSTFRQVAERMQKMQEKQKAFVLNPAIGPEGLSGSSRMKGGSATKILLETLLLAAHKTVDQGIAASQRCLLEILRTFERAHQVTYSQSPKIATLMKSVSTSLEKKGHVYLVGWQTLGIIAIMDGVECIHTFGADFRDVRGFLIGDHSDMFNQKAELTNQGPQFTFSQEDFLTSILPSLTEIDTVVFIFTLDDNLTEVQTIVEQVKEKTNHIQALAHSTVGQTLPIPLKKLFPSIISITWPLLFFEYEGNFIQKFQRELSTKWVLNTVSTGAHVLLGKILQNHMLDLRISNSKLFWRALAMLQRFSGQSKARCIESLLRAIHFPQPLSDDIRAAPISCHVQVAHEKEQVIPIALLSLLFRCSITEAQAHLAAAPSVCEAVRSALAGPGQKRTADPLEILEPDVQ

In the case of `Nc1ccc(-c2nc3ccc(-c4nc5ccc(N)cc5[nH]4)cc3[nH]2)cc1`, the Potency in assay [1] was 6.75 µM (active). The result in [2] was inactive. Also, the Potency result in assay [3], in [4], in [5] and in assay [6] was “inactive” each time.

`COc1ccccc1N1CCN(CCCCNC(=O)c2ccc3ccccc3c2)CC1`: the Potency entry in assay [1], in [3], in assay [4], in assay [5], in assay [6] and in [7] was “inactive” in each case. For the same compound, the outcome in [2] was inactive.

With `COc1cc(CNC(=O)CCCCCCC(C)C)ccc1O`, the Potency result in assay [1], in assay [3], in [4], in assay [5], in assay [6] and in assay [7] was “inactive” in each case. Besides, in assay [2], the call was inactive.

With `NC(=O)c1ccccc1`, the result in [8], in [2], in assay [9] and in [10] was inactive. For the same compound, the Potency result in assay [1], in assay [3], in assay [4], in assay [5], in assay [6] and in assay [7] was “inactive” each time. Further, the Potency entry in [14] is “inactive”. The max response was -5% in [11], -3.76% in assay [12] and -1.67% in assay [13].

With `O=C(O)[C@H]1NCCC[C@H]1C(=O)O`, the Potency entry in [1], in assay [3], in [4], in assay [5], in assay [6] and in assay [7] was “inactive” each time. Further, the outcome in assay [2] was inactive.

Regarding `COc1ccc(NC(=O)c2ccc(-c3ccc(-c4noc(C)n4)cc3C)cc2)cc1N1CCN(C)CC1`, the Potency entry in assay [1], in assay [4], in [5], in assay [6] and in [7] was “inactive” in each case. For the same compound, the call in assay [2] was inactive. The Potency in assay [3] was 20.6 µM (active).

With `CCCCCC[C@@H]([C@@H](C)O)n1cnc2c(N)ncnc21`, the Potency result in assay [1], in [3], in assay [4], in assay [5], in assay [6] and in assay [7] was “inactive” in each case. The compound was called inactive in assay [2].

Consider `N=C(N)c1ccc(OCCCCCOc2ccc(C(=N)N)cc2)cc1` (tested in a mixture with another compound), for which the Potency entry in assay [1], in [3], in [4], in assay [5], in assay [6] and in [7] was “inactive” each time. The compound was classed as inactive in [2].

`C=CCN1CCc2c(cc(O)c(O)c2Br)[C@@H](c2ccccc2)C1`: the Potency result in assay [1], in assay [3], in assay [4], in assay [5], in assay [6] and in assay [7] was “inactive” in each case. For the same compound, in [2], the compound was called inactive.

With `O=C(O)Cc1ccc(O)c(O)c1`, the Potency entry in [1], in assay [3], in assay [4], in [5], in [6] and in assay [7] was “inactive” in each case. Also, the compound was called inactive in assay [2].

On to `N[C@@H](Cc1ccc(O)c(I)c1)C(=O)O`, for which the Potency result in assay [1], in assay [3], in assay [4], in [5], in [6] and in assay [7] was “inactive” throughout. Moreover, in assay [2], the compound was called inactive. The max response in [12] is 31.3%.

Turning to `CN(C)C(=O)/N=N/C(=O)N(C)C`, the Potency entry in assay [1], in assay [3], in assay [4], in assay [5], in assay [6] and in [7] was “inactive” each time. In addition, the outcome in [2] was inactive. The max response in [12] is -1.96%.

On to `CCCn1c(=O)c2c(ncn2C)n(CCC)c1=O`, for which the Potency entry in [1], in assay [3], in assay [4], in assay [5], in assay [6] and in assay [7] was “inactive” in each case. Moreover, the call in [2] was inactive. For the same compound, in assay [12], the max response is 12.3%.
